The full list was thinned out, with the strongest signals kept by preference.
Legend:
Test in all cases: glycan array binding signal (z-score within array); higher = stronger binding
Details in all cases: glycan notation: IUPAC condensed, linker removed
[1] = target: Fuc(a1-2)Gal(b1-3)GlcNAc(b1-3)[Gal(b1-4)GlcNAc(b1-6)]Gal(b1-4)Glc
How it was run: (§1)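 The binding signal is a Z-score computed within each array and averaged over linkers. Arrays of the same protein sequence at different concentrations or buffers were also averaged together. Data originate from 3228 arrays in the Consortium for Functional Glycomics database, kept only where the protein sequence was available.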

[2] = target: Fuc(a1-2)Gal(b1-4)[Fuc(a1-3)]GlcNAc(b1-2)[Fuc(a1-2)Gal(b1-4)[Fuc(a1-3)]GlcNAc(b1-4)]Man(a1-3)[Fuc(a1-2)Gal(b1-4)[Fuc(a1-3)]GlcNAc(b1-2)Man(a1-6)]Man(b1-4)GlcNAc(b1-4)GlcNAc
How it was run: as §1

[3] = target: Fuc(a1-2)[Gal(a1-3)]Gal(b1-3)GalNAc
How it was run: as §1

[4] = target: Fuc(a1-2)[Gal(a1-3)]Gal(b1-3)GalNAc(b1-3)Gal(a1-4)Gal(b1-4)Glc
How it was run: as §1

[5] = target: Fuc(a1-2)[GalNAc(a1-3)]Gal(b1-3)GlcNAc(b1-2)Man(a1-3)[Fuc(a1-2)[GalNAc(a1-3)]Gal(b1-3)GlcNAc(b1-2)Man(a1-6)]Man(b1-4)GlcNAc(b1-4)GlcNAc
How it was run: as §1

[6] = target: Fuc(a1-2)[GalNAc(a1-3)]Gal(b1-4)GlcNAc(b1-2)Man(a1-3)[Fuc(a1-2)[GalNAc(a1-3)]Gal(b1-4)GlcNAc(b1-2)Man(a1-6)]Man(b1-4)GlcNAc(b1-4)GlcNAc
How it was run: as §1

[7] = target: Fuc(a1-3)[Gal(b1-4)]GlcNAc(b1-3)GalNAc
How it was run: as §1

[8] = target: Fuc(a1-3)[Gal(b1-4)]GlcNAc(b1-6)GalNAc
How it was run: as §1

[9] = target: Fuc(a1-3)[Gal3S(b1-4)]GlcNAc
How it was run: as §1

[10] = target: Fuc(a1-4)GlcNAc
How it was run: as §1

[11] = target: Gal(a1-2)Gal
How it was run: as §1

[12] = target: Gal(a1-3)Gal
How it was run: as §1

[13] = target: Gal(a1-3)Gal(b1-3)GlcNAc
How it was run: as §1

[14] = target: Gal(a1-3)Gal(b1-3)GlcNAc(b1-2)Man(a1-3)[Gal(a1-3)Gal(b1-3)GlcNAc(b1-2)Man(a1-6)]Man(b1-4)GlcNAc(b1-4)GlcNAc
How it was run: as §1

[15] = target: Gal(a1-3)Gal(b1-4)Glc
How it was run: as §1

[16] = target: Gal(b1-3)GalNAc(b1-4)Gal(b1-4)Glc
How it was run: as §1

[17] = target: Gal(b1-3)GlcNAc(b1-3)Gal(b1-4)GlcNAc
How it was run: as §1

[18] = target: Gal(b1-4)GlcNAc(b1-2)Man(a1-3)[GlcNAc(b1-2)Man(a1-6)]Man(b1-4)GlcNAc(b1-4)GlcNAc
How it was run: as §1

[19] = target: Gal(b1-4)GlcNAc(b1-2)Man(a1-3)[GlcNAc(b1-4)][Gal(b1-4)GlcNAc(b1-2)Man(a1-6)]Man(b1-4)GlcNAc(b1-4)GlcNAc
How it was run: as §1

[20] = target: Gal(b1-4)GlcNAc(b1-2)Man(a1-6)Man(b1-4)GlcNAc(b1-4)GlcNAc
How it was run: as §1

[21] = target: Gal(b1-4)GlcNAc(b1-2)Man(a1-6)[Man(a1-3)]Man(b1-4)GlcNAc(b1-4)GlcNAc
How it was run: as §1

[22] = target: Gal(b1-4)GlcNAc(b1-2)[Gal(b1-4)GlcNAc(b1-6)]Man(a1-6)[GlcNAc(b1-4)][Gal(b1-4)GlcNAc(b1-2)Man(a1-3)]Man(b1-4)GlcNAc(b1-4)GlcNAc
How it was run: as §1

[23] = target: Gal(b1-4)GlcNAc(b1-3)Gal(b1-4)GlcNAc(b1-2)[Gal(b1-4)GlcNAc(b1-3)Gal(b1-4)GlcNAc(b1-6)]Man(a1-6)[Gal(b1-4)GlcNAc(b1-3)Gal(b1-4)GlcNAc(b1-2)Man(a1-3)]Man(b1-4)GlcNAc(b1-4)GlcNAc
How it was run: as §1

[24] = target: Gal(b1-4)GlcNAc(b1-3)Gal(b1-4)GlcNAc(b1-2)[Gal(b1-4)GlcNAc(b1-3)Gal(b1-4)GlcNAc(b1-6)]Man(a1-6)[Gal(b1-4)GlcNAc(b1-3)Gal(b1-4)GlcNAc(b1-2)Man(a1-3)]Man(b1-4)GlcNAc(b1-4)[Fuc(a1-6)]GlcNAc
How it was run: as §1

[25] = target: Gal(b1-4)GlcNAc(b1-3)Gal(b1-4)GlcNAc(b1-3)Gal(b1-4)GlcNAc(b1-3)Gal(b1-4)GlcNAc(b1-3)Gal(b1-4)GlcNAc(b1-2)[Gal(b1-4)GlcNAc(b1-3)Gal(b1-4)GlcNAc(b1-3)Gal(b1-4)GlcNAc(b1-3)Gal(b1-4)GlcNAc(b1-3)Gal(b1-4)GlcNAc(b1-6)]Man(a1-6)[Gal(b1-4)GlcNAc(b1-3)Gal(b1-4)GlcNAc(b1-3)Gal(b1-4)GlcNAc(b1-3)Gal(b1-4)GlcNAc(b1-3)Gal(b1-4)GlcNAc(b1-2)Man(a1-3)]Man(b1-4)GlcNAc(b1-4)[Fuc(a1-6)]GlcNAc
How it was run: as §1

[26] = target: Gal3S(b1-4)[Fuc(a1-3)]GlcNAc
How it was run: as §1

B1: rEtpA (Escherichia coli) (protein)
chain: MNRIYKLKFDKRRNELVVVSEITTGVGNAKATGSVEGEKSPRRGVRAMALSLLSGMMIMAHPAMSANLPTGGQIVAGSGSIQTPSGNQMNIHQNSQNMVANWNSFDIGKGNTVQFDQPSSSAVALNRVVGGGESQIMGNLKANGQVFLVNPNGVLFGEGASVSTSGFVASTRDIKNDDFMNRRYTFSGGQKAGAAIVNQGELTTNAGGYIVLAADRVSNSGTIRTPGGKTVLAASERITLQLDNGGLMSVQVTGDVVNALVENRGLVSARDGQVYLTALGRGMLMNTVLNVSGVVEASGMHRQDGNIVLDGGDSGVVHLSGTLQADNASGQGGKVVVQGKNILLDKGSNITATGGQGGGEVYVGGGWQGKDSNIRNADKVVMQGGARIDVSATQQGNGGTAVLWSDSYTNFHGQISAKGGETGGNGGRVETSSHGNLQAFGTVSASAKKGKAGNWLLDSADITIVNGSNVSKTETTQSPPHTQFAPTAAGSAVSNTSINNRLNNGTSVTILTHRTRTGTAQGGNITVNAAINKSNGSDVNLTLQAGGNITVNNSITSTEGKLNVNLSGARTSNGSITISNNANITTNGGDITVGTTNTSNRVNISINNTTLNASNGNIQLTGTGTDSGILFAGNNRLTASNIALTGNSTSGNAINLTGTATLNATNNITLTGSSTSGNAINLKGNNTLTASNITLTGESTSGNAINLTDTTGTTTLNATNNITMQGTRVQIKHSNITAGNFALNATVAGSEISNTTLTATNNINLAAKTNSASSGVYLKDARITSTNGSITANGTATANGKATHLDGNVTLNASNGRIKLTGNGHGSASGILFAGNNRLTASNIALTGNSTSGNAINLTGTATLNATNDITLTGSSTSGNAINLTGTATLNATNNITLTGSSTSGNAINLKGNNTLTASNITLTGESTSGNAINLTDTTGTTTLNATNNITMQGTRVQIKHSNITAGNFALNATVAGSEISNTTLTATNNINLAAKTNSASSGVYLKDARITSTNGSITANGTATANGKATHLDGNVTLNASNGRIKLTGNGHGSASGILFAGNNRLTASNIALTGNSTSGNAINLTGTATLNATNDITLTGSSTSGNAINLTGTATLNATNNITLTGSSTSGNAINLKGNNTLTASNITLTGESTSGNAINLTDTTGTTTLNATNNITMQGTRVQIKHSNITAGNFALNATVAGSEISNTTLTATNNINLAAKTNSASSGVYLKDARITSTNGSITANGTATANGKATHLDGNVTLNASNGRIKLTGNGHGSASGILFAGNNRLTASNIALTGNSTSGNAINLTGTATLNATNDITLTGSSTSGNAINLTGTATLNATNNITLTGSSTSGNAINLKGNNTLTASNITLTGESTSGNAINLTDTTGTTTLNATNNITMQGTRVQIKHSNITAGNFALNATVAGSEISNTTLTATNNINLAAKTNSASSGVYLKDARITSTNGSITTNGTATANGKATHLDGNVTLNASNGRIKLTGNGHGSASGILFAGNNRLTASNIALTGNSTSGNAINLTGTATLNATNDITLTGSSTSGNAINLTGTATLNATNNITLTGSSTSGNAINLKGNNTLTASNITLTGESTSGNAINLTDTTGTTTLNATNNITMQGTRVQIKHSNITAGNFALNATVAGSEISNTTLTATNNINLAAKTNSASSGVYLKDARITSTNGSITANGTAPANDNATYLDGNVTLNASNGSIKLTGNGNGSTSGILFAGNNTLTASNITLTGNSEVYWQKLGPEQKLISEEDLNSAVDHHHHHH
glycan array binding signal (z-score) [1]: -0.058 | glycan array binding signal (z-score) [2]: -0.225 | glycan array binding signal (z-score) [3]: 0.413 | glycan array binding signal (z-score) [4]: -0.241 | glycan array binding signal (z-score) [5]: -0.328 | glycan array binding signal (z-score) [6]: -0.09 | glycan array binding signal (z-score) [7]: -0.358 | glycan array binding signal (z-score) [8]: -0.192 | glycan array binding signal (z-score) [9]: -0.102 | glycan array binding signal (z-score) [10]: 2.8 | glycan array binding signal (z-score) [11]: 0.054 | glycan array binding signal (z-score) [12]: 2.11 | glycan array binding signal (z-score) [13]: 1.87 | glycan array binding signal (z-score) [14]: 0.182 | glycan array binding signal (z-score) [15]: -0.179 | glycan array binding signal (z-score) [16]: -0.272 | glycan array binding signal (z-score) [17]: -0.457 | glycan array binding signal (z-score) [18]: -0.408 | glycan array binding signal (z-score) [19]: -0.274 | glycan array binding signal (z-score) [20]: -0.376 | glycan array binding signal (z-score) [21]: 0.021 | glycan array binding signal (z-score) [22]: -0.309 | glycan array binding signal (z-score) [23]: -0.106 | glycan array binding signal (z-score) [24]: -0.356 | glycan array binding signal (z-score) [25]: -0.351 | glycan array binding signal (z-score) [26]: -0.202

Source: the supplement of paper PMC8728848
